PGC1a acetyl inh: PGC1a acetylation modulation, inhibitor mode; U2OS PGC1a acetylation, AlphaScreen anti-acetyl-lysine; with virally co-expressed GCN5 acetyltransferase; inhibition, % at 15.6 µM; actives 0.17% (n = 350,000);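 active = every replicate shows inhibition of at least 40%; inconclusive = mean inhibition at least 40% but some replicate below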
CaV13 FRET inh: Primary screen for inhibitors of IQ motif and Ca2+-dependent inactivation inhibitor domain binding in CACNA1D, Förster resonance energy transfer in living cells, … | actives 0.098% (n = 340,000) | inhibition, % at 12.3 µM | HEK cells, CFP/YFP FRET ICDI-IQ, plate reader, 10 min; percent FRET-ratio fall versus neutral wells;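 active = mean replicate inhibition of at least 30% and at least 1% of replicates passing that level; inconclusive = only one of the two criteria is met; inactive = neither criterion is met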
ERAP1 inh: blocks human ERAP1 aminopeptidase activity; Q9NZ08; recombinant ERAP1, Leu-AMC fluorescence, 60 min; inhibition, % at 10.7 µM; actives 0.15% (n = 340,000);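 active = mean replicate inhibition of at least 30%, or all replicates individually reaching that 30% level; inactive = mean below 30% and not every replicate reaching it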
Target sequence (Q9NZ08 whole entry, looked up): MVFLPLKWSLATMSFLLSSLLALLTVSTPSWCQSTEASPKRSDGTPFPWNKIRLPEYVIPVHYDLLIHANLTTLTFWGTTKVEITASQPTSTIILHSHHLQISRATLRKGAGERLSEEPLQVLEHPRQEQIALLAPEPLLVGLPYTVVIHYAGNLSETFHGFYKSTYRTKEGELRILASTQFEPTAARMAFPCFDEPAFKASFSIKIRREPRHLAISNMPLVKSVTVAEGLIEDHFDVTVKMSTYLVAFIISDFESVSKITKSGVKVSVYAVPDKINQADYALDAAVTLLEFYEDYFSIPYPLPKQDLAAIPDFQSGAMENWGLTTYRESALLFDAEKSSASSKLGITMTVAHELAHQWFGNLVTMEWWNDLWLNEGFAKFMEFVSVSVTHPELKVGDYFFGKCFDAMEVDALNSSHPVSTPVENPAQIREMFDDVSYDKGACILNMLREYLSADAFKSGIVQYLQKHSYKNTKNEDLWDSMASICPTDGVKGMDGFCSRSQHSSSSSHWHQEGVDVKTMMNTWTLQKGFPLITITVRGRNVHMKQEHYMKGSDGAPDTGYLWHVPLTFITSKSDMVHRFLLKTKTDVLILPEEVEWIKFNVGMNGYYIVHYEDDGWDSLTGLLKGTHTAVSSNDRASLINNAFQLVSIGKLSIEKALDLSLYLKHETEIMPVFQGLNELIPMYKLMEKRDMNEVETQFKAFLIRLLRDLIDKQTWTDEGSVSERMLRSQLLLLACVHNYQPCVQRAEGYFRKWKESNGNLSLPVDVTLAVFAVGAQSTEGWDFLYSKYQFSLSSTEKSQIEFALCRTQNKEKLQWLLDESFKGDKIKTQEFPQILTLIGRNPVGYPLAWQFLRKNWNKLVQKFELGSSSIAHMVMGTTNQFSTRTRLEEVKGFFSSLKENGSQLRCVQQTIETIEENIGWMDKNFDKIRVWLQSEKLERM
rRNA inh HTS: inhibits bacterial ribosomal RNA function over humanized ribosomes. actives 1.6% (n = 350,000). GFP signal change (wild-type ribosome), % (test concentration not listed). E. coli WT GFP vs humanized-ribosome RFP mutants, fluorescence, 24 h; stronger effect = lower value; DMSO median 0, no signal -100;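 active = significant combined selectivity score with lowered wild-type GFP, culture density cut under 30%, mutant RFP and density less affected; inactive = any of these conditions unmet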
DENV2 CPE rescue: DENV2-induced cell death inhibition. CPE inhibition, % at 9.99 µM. actives 1.7% (n = 350,000). DENV2-infected cells, cytopathic effect rescue, plate reader; in the data active = CPE inhibition above about 20%, passing the limit was not always enough; inconclusive = no clear call, values can overlap the other calls; tested in BHK-21 cells
INS-1E GSIS act: GLuc luminescence reporter in INS-1E cells, primary screen for activators of glucose-dependent secretion of insulin. INS-1E GLuc reporter insulin secretion, 2-3 h. activation, % at 16.6 µM. actives 0.61% (n = 370,000). AID 743287;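 active = lowest replicate activation of at least 40%, so every replicate reaches that level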
Of the large screens only hits and unclear results are named; the others gave an inactive call. Compounds with a hit are over-represented: about 3.2% of the library has one in this group of screens.

CCC(=O)N1CC2(C1)CN(Cc1cc(F)ccc1F)[C@H](CO)c1c2c2ccc(OC)cc2n1C	none (no result: PGC1a acetyl inh, CaV13 FRET inh, ERAP1 inh, DENV2 CPE rescue)
CC(C)[C@@H]1COCc2cn(nn2)CC[C@@H](Cc2ccccc2)C(=O)N1	none (no result: PGC1a acetyl inh, CaV13 FRET inh)
COc1ccc(S(=O)(=O)N(C)C[C@@H]2Oc3ncc(-c4cccc(OC)c4)cc3C(=O)N([C@H](C)CO)C[C@@H]2C)cc1	none (no result: CaV13 FRET inh, ERAP1 inh, DENV2 CPE rescue)
CN1CCN(S(=O)(=O)c2cccc(C(=O)Nc3cc(Cl)ccc3N3CCOCC3)c2)CC1	ERAP1 inh 61.4
COc1ccc(NC(=O)N2CCCCN3[C@H](CO)[C@@H](c4ccc(-c5ccccc5C)cc4)[C@@H]3C2)cc1	none (no result: CaV13 FRET inh)
C[C@@H]1CN([C@H](C)CO)C(=O)c2cc(NS(=O)(=O)c3ccc(F)cc3)ccc2O[C@@H](C)CCCCO[C@H]1CN(C)C(=O)Nc1ccc(F)cc1	none (no result: CaV13 FRET inh, ERAP1 inh)
Cn1cnc(S(=O)(=O)N2CC[C@@H]3[C@H](CO)Nc4ccc(-c5ccc(F)cc5)cc4[C@@H]32)c1	DENV2 CPE rescue 46.2 (no result: CaV13 FRET inh)
Nc1[nH]c(C(=O)c2ccccc2)c(-c2ccc(Cl)cc2)c1C(=O)c1c[nH]c2ccccc12	DENV2 CPE rescue 27.7 (no result: PGC1a acetyl inh, rRNA inh HTS)
O=C(CC(F)(F)F)N1C[C@@H]2[C@H](c3ccccc31)[C@H](CO)N2C(=O)c1ccncc1	none (no result: CaV13 FRET inh)
c1ccc(Oc2ccc(-c3cc(NCCc4cccnc4)n4nccc4n3)cc2)cc1	none (no result: PGC1a acetyl inh)
O=C(Nc1ccc2c(c1)OCCO2)c1ccc(S(=O)(=O)N2CCCCC2)cc1	rRNA inh HTS -32.1 (no result: DENV2 CPE rescue)
Cc1ccc(-c2nc(NC(=O)c3cc(C(C)(C)C)nn3C)sc2C)cc1Cl	DENV2 CPE rescue 54.5 (no result: PGC1a acetyl inh)
C[C@H]1CCCCO[C@H](CN(C)C(=O)Nc2ccc(F)cc2)[C@@H](C)CN([C@@H](C)CO)C(=O)c2cc(NC(=O)c3ccncc3)ccc2O1	none (no result: CaV13 FRET inh)
C[C@@H]1CC=CC[C@H](c2ccc(F)cc2)NC(=O)[C@H](C)N(C)C(=O)c2ccccc2O1 (mixture of isomers)	none (no result: PGC1a acetyl inh, CaV13 FRET inh, ERAP1 inh, DENV2 CPE rescue)
COCC(=O)Nc1ccc2c(c1)C(=O)N(C)C[C@@H](OC)[C@@H](C)CN(CC1CC1)[C@H](C)CO2	none (no result: CaV13 FRET inh)
Cc1cc(C)n2nc(C(=O)Nc3ccc(N4CCOCC4)cc3)nc2n1	ERAP1 inh 59.4 (no result: DENV2 CPE rescue)
COc1cc2c(cc1OC)C(C)N(C(=O)c1sc(-c3cnccn3)nc1C)CC2 (stereo not drawn)	rRNA inh HTS -34 (no result: PGC1a acetyl inh, INS-1E GSIS act)
CC1CCCN(c2ccc3nc4ccccc4c(=O)n3n2)C1 (stereo not drawn)	rRNA inh HTS -18 (no result: PGC1a acetyl inh)
CO[C@H]1CN(C)C(=O)c2ccc(NC(=O)NC(C)C)cc2OC[C@H](C)N(Cc2ccc(-c3ccccn3)cc2)C[C@H]1C	DENV2 CPE rescue 68.2 (no result: CaV13 FRET inh)
O=C(Cc1ccccn1)N1CC(=O)N2[C@@H](CO)[C@@H](c3ccc(-c4ccccc4)cc3)[C@@H]2C1	none (no result: CaV13 FRET inh)
C[C@@H]1CN([C@@H](C)CO)C(=O)c2cc(NC(=O)c3ccncc3)ccc2O[C@@H](C)CCCCO[C@@H]1CN(C)C(=O)Nc1ccc(C(F)(F)F)cc1	DENV2 CPE rescue 54.7 (no result: CaV13 FRET inh)
Oc1cccc(C=NN=C2c3ccccc3-c3ccccc32)c1	rRNA inh HTS -34 (no result: PGC1a acetyl inh)
Fc1cccc(/C=N/Nc2ccc3ccccc3n2)c1	rRNA inh HTS -24, DENV2 CPE rescue inconclusive
COc1ccc([C@H]2CC(=O)C=C(c3ccc4cc[nH]c4c3)C2)cc1	DENV2 CPE rescue 66 (no result: ERAP1 inh)
C[C@@H]1CCCCO[C@H](CN(C)C(=O)Nc2ccc(F)cc2)[C@@H](C)CN([C@H](C)CO)C(=O)c2cc(NS(=O)(=O)c3ccccc3)ccc2O1	none (no result: CaV13 FRET inh)
COc1ccccc1NC(=O)c1ccc(C(=O)c2ccccc2)o1	rRNA inh HTS -32
CN(C)C(=O)C[C@H]1CC[C@H]2[C@@H](COC[C@@H](O)CN2CC2CCOCC2)O1	none (no result: CaV13 FRET inh)
COc1ccc(-c2csc3ncn(-c4ccccc4OC)c(=O)c23)cc1OC	rRNA inh HTS -26.1
CC(=O)C[C@@H]1OC[C@H](Cc2ccccc2)N1S(=O)(=O)c1ccc(C)cc1	rRNA inh HTS -28.0 (no result: PGC1a acetyl inh)
CC(C)c1cn(CC[C@H]2CC[C@@H](NC(=O)C3CC3)[C@H](CO)O2)nn1	none (no result: CaV13 FRET inh)
COc1ccc(-c2nnn(CC(=O)N3CCN(c4ccccc4OC)CC3)n2)cc1	none (no result: ERAP1 inh, rRNA inh HTS, DENV2 CPE rescue, INS-1E GSIS act)
O=C(C[C@H]1CC[C@@H]2[C@H](COC[C@@H](O)CN2Cc2ccccc2)O1)N[C@@H]1CCN(Cc2ccccc2)C1	none (no result: CaV13 FRET inh)
COC(=O)C[C@H]1c2cc(C(F)(F)F)ccc2S(=O)(=O)N1Cc1ccc(OC)cc1	DENV2 CPE rescue 20 (no result: ERAP1 inh)
C[C@@H]1CCCCO[C@H](CN(C)S(=O)(=O)c2ccccc2)[C@H](C)CN([C@H](C)CO)C(=O)c2cc(NS(=O)(=O)c3ccccc3)ccc2O1	none (no result: CaV13 FRET inh)
C[C@@H]1CN([C@@H](C)CO)S(=O)(=O)c2ccc(C#Cc3ccccc3F)cc2O[C@@H]1CN(C)CC1CCOCC1	none (no result: CaV13 FRET inh, ERAP1 inh)
O=C(NCCOC(=O)Nc1cccc2ccccc12)OCc1ccccc1	rRNA inh HTS -33.5
C[C@@H]1CN([C@@H](C)CO)C(=O)c2cc(NC(=O)C3CCCCC3)ccc2O[C@@H]1CN(C)Cc1ccccc1	none (no result: PGC1a acetyl inh, CaV13 FRET inh)
Fc1ccc(CNC2CCN(Cc3ccccc3)CC2)cc1	DENV2 CPE rescue 35.2
CCCNC(=O)C[C@@H]1CC[C@H]2[C@@H](COc3ccc(NC(=O)c4cccc(C(F)(F)F)c4)cc3C(=O)N2C)O1	DENV2 CPE rescue 24.1 (no result: CaV13 FRET inh)
COc1ccc(NC(=O)Nc2ccc3c(c2)C(=O)N([C@@H](C)CO)C[C@@H](C)[C@@H](CN(C)Cc2ccc(C(F)(F)F)cc2)O3)cc1	none (no result: CaV13 FRET inh)
C=CC[C@H](CC(=O)NCCO)C(=O)N[C@@H](C)COC(=O)[C@H](CC=C)CC(=O)OC(C)(C)C	none (no result: ERAP1 inh)
CCOC(=O)N1C=CC=C[C@@H]2[C@@H](N3C(=O)c4ccccc4C3=O)C(=O)N21	DENV2 CPE rescue 63 (no result: PGC1a acetyl inh)

Source: PubChem BioAssay
